By AC50 is commonly meant the concentration at which the activity in the assay is half-maximal.

Results on one compound are retold here after PubChem BioAssay (EPA / NIEHS).

Several values for one entry are separate records, joined by “and”; a condition that tells them apart may be missing. Equal entries are not always repeated. Some structures have more than one record in an assay (separate samples or runs), and their calls can disagree. Activity calls are given as the source filed them. Rule for the calls: active = hit-call score of the fitted dose curve at least 0.9, where 1 is the maximum; inactive = score below 0.9.

Read-out in test [1]: Intercellular Adhesion Molecule 1 (ICAM1), ICAM1 (gene 3383)
Put plainly: BSK_hDFCGF_ICAM1: BioMAP Diversity Plus: hDFCGF Assay for Intercellular Adhesion Molecule 1 (ICAM1) Biomarker Activity (AID 2284287). The note with it: primary human foreskin fibroblasts. A digest of the protocol:
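ICAM-1 ELISA readout 24 h after dosing, DMSO as baseline, in human dermal foreskin fibroblast cultures. Cytotoxicity checked in parallel wells by SRB staining (0.1% SRB, 10% TCA fixation, 560 nm).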

Read-out in another test: CD40, CD40 (gene 958)
Put plainly: BSK_IMphg_CD40: BioMAP Diversity Plus: IMphg Assay for CD40 Biomarker Activity (AID 2284288). The conditions noted are these: primary human endothelial cells with macrophages. The procedure, abridged:
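ELISA read-out of cell-surface CD40 at 24 h in human venular endothelial cell/macrophage co-cultures. Activity fitted in the positive direction against DMSO; parallel SRB staining (560 nm) gauges overt cytotoxicity.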

Read-out in test [2]: TIMP metallopeptidase inhibitor 2 (TIMP2), TIMP2 (gene 7077)
Briefly: BSK_hDFCGF_TIMP2: BioMAP Diversity Plus: hDFCGF Assay for TIMP metallopeptidase inhibitor 2 (TIMP2) Biomarker Activity (AID 2284289). The note with it: primary human foreskin fibroblasts. The procedure, abridged: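 Primary human foreskin fibroblasts in the hDFCGF system, dosed for 24 h; TIMP-2 level measured by ELISA, fitted in the positive direction against DMSO; cytotoxicity checked in parallel by sulforhodamine B total protein staining.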

Read-out in test [3]: Interleukin-1 alpha (IL1a), IL1A (gene 3552)
Put plainly: BSK_IMphg_IL1a: BioMAP Diversity Plus: IMphg Assay for Interleukin-1 alpha (IL1a) Biomarker Activity (AID 2284290). The note with it: primary human endothelial cells with macrophages. The procedure, abridged: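 IL-1α is quantified by ELISA at 24 h in the endothelial/macrophage IMphg co-culture, with gain of signal fitted relative to DMSO. Parallel SRB total-protein staining flags overt toxicity.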

Read-out in test [4]: E-selectin (Homo sapiens) (UniProt P16581)
Put plainly: BSK_IMphg_ESelectin: BioMAP Diversity Plus: IMphg Assay for Eselectin Biomarker Activity (AID 2284291). The conditions noted are these: primary human endothelial cells with macrophages. The protocol: BSK_IMphg is a cell-based, multiplexed-readout assay that uses venular endothelial cells and macrophages, a human vascular primary cell, with measurements taken at 24 hours after chemical dosing in a microplate: 96-well plate.BSK_IMphg_ESelectin is an assay component measured in the BSK_IMphg assay. It measures E-selectin antibody related to regulation of gene expression using ELISA technology.Data from the assay component BSK_IMphg_ESelectin was analyzed at the endpoint, BSK_IMphg_ESelectin, in the positive analysis fitting direction relative to DMSO as the negative control and baseline of activity. Using a type of binding reporter, gain or loss-of-signal activity can be used to understand protein changes. […]
The levels of cell surface (or secreted, indicated by the prefix "s") biomarker endpoints were measured by ELISA. Overt cytotoxicity to cells in confluent adherent cultures (all systems other than the BT system) was assessed by measuring total protein levels using sulforhodamine B (SRB) staining in parallel cultures at the time of biomarker measurements, indicated as SRB endpoints. For proliferation assays for adherent cell types, individual cell types are cultured at sub-confluence and relative cell numbers quantified by SRB staining at time points optimized for each system (48 h: 3C and CASM3C systems; 72 h: BT and HDF3CGF systems; 96 h: SAg system). […] Plates were read after 6 h.

The nature of test [5]: BSK_IMphg_SRB: Viability Assessment in the BioMAP Diversity Plus: IMphg Assay (AID 2284292).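 Note: measured one day after compound addition.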 The note with it: primary human endothelial cells with macrophages. The procedure, abridged: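 SRB viability endpoint: cultures of human endothelial cells plus macrophages fixed with 10% TCA, stained with 0.1% SRB, read at 560 nm 24 h post-dosing. Only gain-of-signal fitted, relative to DMSO.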

Read-out in test [6]: Macrophage colony-stimulating factor (MCSF), CSF1 (gene 1435)
Briefly: BSK_IMphg_MCSF: BioMAP Diversity Plus: IMphg Assay for Macrophage colony-stimulating factor (MCSF) Biomarker Activity (AID 2284293). The conditions noted are these: primary human endothelial cells with macrophages. A digest of the protocol:
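M-CSF was measured by ELISA in human venular endothelial cell/macrophage co-cultures dosed for 24 hours. Sulforhodamine B staining of parallel cultures assessed cytotoxicity; data fitted against DMSO baseline.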

Read-out in test [7]: Interleukin-10 (IL10), IL10 (gene 3586)
Put plainly: BSK_IMphg_IL10: BioMAP Diversity Plus: IMphg Assay for Interleukin-10 (IL10) Biomarker Activity (AID 2284294). The note with it: primary human endothelial cells with macrophages. The procedure, abridged:
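IL-10 read by ELISA after 24 h chemical exposure of primary human venular endothelial cell/macrophage cocultures, with DMSO as baseline. Parallel SRB staining (560 nm) gauged overt cytotoxicity.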

Test [8] in a line: BSK_IMphg_SRB.Mphg: Macrophage Viability Assessment in the BioMAP Diversity Plus: IMphg Assay (AID 2284295). The note with it: primary human endothelial cells with macrophages. The procedure, abridged:
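Cytotoxicity read-out: parallel cultures fixed with 10% TCA, stained with 0.1% sulforhodamine B, read at 560 nm. System combines venular endothelium and macrophages; sampled 24 h post-dosing, fitted positively relative to DMSO control.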

Read-out in test [9]: Thrombomodulin, THBD (gene 7056)
Put plainly: BSK_LPS_Thrombomodulin: BioMAP Diversity Plus: LPS Assay for Thrombomodulin Biomarker Activity (AID 2284296). The conditions noted are these: primary human HUVEC with PBMC. A digest of the protocol: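 Thrombomodulin on the surface of LPS-activated endothelial/PBMC co-cultures was quantified by ELISA at 24 hours post-dosing, with DMSO as baseline. Parallel SRB total-protein staining flagged overt cytotoxicity.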

Chain of E-selectin (Homo sapiens) (P16581 whole entry, looked up): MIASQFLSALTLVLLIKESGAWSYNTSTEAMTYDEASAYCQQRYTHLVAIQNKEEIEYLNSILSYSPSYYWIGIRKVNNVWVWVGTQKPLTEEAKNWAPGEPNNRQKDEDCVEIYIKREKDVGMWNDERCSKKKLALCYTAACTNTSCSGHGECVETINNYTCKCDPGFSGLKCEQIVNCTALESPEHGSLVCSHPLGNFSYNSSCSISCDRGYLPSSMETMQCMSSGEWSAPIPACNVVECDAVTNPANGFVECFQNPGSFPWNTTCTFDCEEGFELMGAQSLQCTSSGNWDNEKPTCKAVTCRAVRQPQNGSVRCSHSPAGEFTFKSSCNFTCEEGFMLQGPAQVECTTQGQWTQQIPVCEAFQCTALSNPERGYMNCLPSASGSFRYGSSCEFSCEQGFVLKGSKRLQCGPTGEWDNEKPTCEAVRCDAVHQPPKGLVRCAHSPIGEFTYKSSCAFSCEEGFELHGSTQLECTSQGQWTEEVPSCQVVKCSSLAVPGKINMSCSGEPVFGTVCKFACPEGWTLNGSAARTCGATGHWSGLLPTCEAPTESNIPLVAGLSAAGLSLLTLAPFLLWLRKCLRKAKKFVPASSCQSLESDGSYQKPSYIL

For the compound `CCNS(=O)(=O)C(F)(F)C(F)(F)C(F)(F)C(F)(F)C(F)(F)C(F)(F)C(F)(F)C(F)(F)F`, the concentration at half-maximal activity (AC50) is 42.5 µM (active) and 48.4 µM (active) in test [1]; 26.6 µM (active) with CD40, CD40 (gene 958); 30 µM (active) and 46.5 µM (active) in test [2]; 10.8 µM (active) and 30 µM (active) in [4]; 30 µM (active) in test [8]; 54.5 µM (active) in [9]. The outcome was “inactive” with CD40, CD40 (gene 958); “inactive” in [3]; “inactive” in [5]; “inactive” in [6]; “inactive” in test [7]; “inactive” in test [8]. Besides, the result in test [9] was inactive.
